# Source: the supplement of paper PMC9844399
# Where a name gives a salt, the structure may show the parent alone.
# System: HeLa
# Assay: nuclear count per well, robust Z-score vs DMSO; higher = more cells (less toxicity)
# Settings: 10 µM; 6 h
# 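Throughout, for MALAT1 nuclear FISH intensity, robust Z-score vs DMSO: High-content confocal imaging of branched-DNA amplified FISH in 384-well plates, Hoechst-defined nuclei, score is well value minus plate DMSO median over DMSO robust SD, four wells per compound.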
# 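Throughout, for nuclear count per well, robust Z-score vs DMSO: Hoechst-stained nuclei counted by automated confocal imaging of four fields per well in 384-well plates, with the robust Z-score based on the per-plate DMSO median and robust SD.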
row,Structure (SMILES),nuclear count per well
1,CO/C=C(/C(=O)OC)c1ccccc1Oc1cc(Oc2ccccc2C#N)ncn1 [Azoxystrobin],-0.418
2,CC(O)(CS(=O)(=O)c1ccc(F)cc1)C(=O)Nc1ccc(C#N)c(C(F)(F)F)c1 (centres undefined) [Bicalutamide],0.14
3,CN1C[C@H](CNC(=O)OCc2ccccc2)C[C@@H]2c3cccc4c3c(cn4C)C[C@H]21 [Metergoline],-0.177
4,COC(=O)Nc1nc2ccccc2[nH]1 [Carbendazim],-1.49
5,CC(NC(C)(C)C)C(=O)c1cccc(Cl)c1 (centres undefined) [Bupropion],2.38
6,CCCCCCCCCCCCCCCCOC[C@@H](O)COP(=O)([O-])OCC[N+](C)(C)C,-0.362
7,Cn1c(CCCC(=O)O)nc2cc(N(CCCl)CCCl)ccc21,0.521
8,N#CC(C#N)=Cc1cc(O)c(O)c([N+](=O)[O-])c1 [Tyrphostin AG1288],-0.136
9,CCCC[C@H]1C(=O)O[C@H](C)[C@H](NC(=O)c2cccc(NC=O)c2OC)C(=O)O[C@@H](C)[C@@H]1OC(=O)CC(C)C [2-methoxyantimycin A3],-1.92
10,CC1(C)[C@@H](O)C[C@H]2[C@](C)(O)[C@@H]3CC[C@@H]4[C@@H](O)[C@@]3(C[C@@H](O)[C@@]21O)C[C@@]4(C)O [Grayanotoxin III],0.669
11,O=P1(NCCCl)OCCCN1CCCl (centres undefined) [Ifosfamide],0.343
12,O=C1C=CC(=O)c2c(O)cccc21 [Juglone],0.315
13,CN(C)C(=O)Oc1cc(OC(=O)N(C)C)cc(C(O)CNC(C)(C)C)c1 (centres undefined) [Bambuterol hydrochloride],-0.623
14,NCC(CC(=O)O)c1ccc(Cl)cc1 (centres undefined),0.824
15,CCN(C(C)=O)c1cccc(-c2ccnc3c(C#N)cnn23)c1 [Zaleplon],1.14

# System: HeLa
# Assay: MALAT1 nuclear FISH intensity, robust Z-score vs DMSO; higher = more nuclear MALAT1 lncRNA, active = -3 or less
# Settings: 10 µM; 6 h
row,Structure (SMILES),MALAT1 nuclear FISH intensity
1,CCOC(=O)CC(SP(=S)(OC)OC)C(=O)OCC (centres undefined) [Malathion],0.667 (inactive)
2,CCCCC[C@@H](/C=C/C=C\CCCCCCCC(=O)O)OO,-0.00896 (inactive)
3,C[C@H]1CCCC(=O)CCC/C=C/c2cc(O)cc(O)c2C(=O)O1 [Zearalenone],0.559 (inactive)
4,CO[C@H](C/C=C\C=C\CC/C=C/C[C@H](C)/C=C/C(=C\C(=O)O)CC(=O)O)/C(C)=C\C=C(/C)C(=O)O [Bongkrekic acid],1.49 (inactive)
5,C=C1C/C(=C/C)C(=O)O[C@@H]2CCN3CC=C(COC(=O)[C@]1(C)O)[C@H]23 [Seneciophylline],-0.29 (inactive)
6,CC1=C2C(=O)[C@H]3[C@@H](CC=C4C[C@@H](O)CC[C@@]43C)[C@@H]2CC[C@]12O[C@@H]1C[C@H](C)CN[C@H]1[C@H]2C [Jervine],0.967 (inactive)
7,CC1=C[C@H]2O[C@@H]3[C@H](O)C[C@](C)([C@@]2(CO)[C@H](O)C1=O)[C@]31CO1 [Deoxynivalenol],5.65 (inactive)
8,O=C(NCCN1CCC2(CC1)C(=O)NCN2c1cccc(F)c1)c1ccc(F)c(F)c1 [ML 298 hydrochloride],-1.07 (inactive)
9,NC(=O)C[S+]([O-])C(c1ccccc1)c1ccccc1 (centres undefined) [Modafinil (Schedule Iv)],-0.507 (inactive)
10,COc1ccc(C(=O)O[C@H]2CC[C@@]3(C)[C@@H]4CC[C@H]5[C@]6(O)C[C@H](O)[C@@]7(O)[C@@H](CN8C[C@@H](C)CC[C@H]8[C@@]7(C)O)[C@]6(O)C[C@@]53O[C@]24O)cc1OC [Veratridine],-0.448 (inactive)
11,C#CCN(C)C(C)Cc1ccccc1 (centres undefined) [Deprenyl],0.141 (inactive)
12,CC1(C)C(C=C(Cl)Cl)C1C(=O)OC(C#N)c1cccc(Oc2ccccc2)c1 (centres undefined) [Cypermethrin],-0.385 (inactive)
13,CC1=C2C[C@H]3[C@@H](CC=C4C[C@@H](O)CC[C@@]43C)[C@@H]2CC[C@]12O[C@@H]1C[C@H](C)CN[C@H]1[C@H]2C [Cyclopamine],-1.86 (inactive)
14,CCCCC/C=C\C/C=C\C/C=C\C/C=C\CCCC(N)=O [Arachidonamide],0.701 (inactive)
15,CCCCC/C=C\C[C@@H](/C=C/C=C\C/C=C\CCCC(=O)O)OO,0.224 (inactive)
16,COc1ccc(Cc2nccc3cc(OC)c(OC)cc23)cc1OC,-0.269 (inactive)
17,CC[C@@H](C(N)=O)N1CCCC1=O [Levetiracetam],-0.63 (inactive)
18,COC1=CC(=O)O[C@@H](/C=C/c2ccc3c(c2)OCO3)C1 [Methylsticin],-0.97 (inactive)
19,COC[C@@H](NC(C)=O)C(=O)NCc1ccccc1 [Lacosamide],0.22 (inactive)
20,CCCCC/C=C\C=C\[C@H](CCCCCCCC(=O)O)OO,-0.884 (inactive)

row,Structure (SMILES),MALAT1 nuclear FISH intensity
1,CO/C1=C\C(C)=C\[C@H](C)[C@H](O)[C@H](C)C/C(C)=C\C=C[C@@H](OC)[C@H]([C@H](C)[C@H](O)[C@@H](C)[C@]2(O)C[C@H](O)[C@@H](C)[C@H](C(C)C)O2)OC1=O [Bafilomycin A1 from Streptomyces griseus],0.226 (inactive)
2,O=C1CSC(c2ccccc2Cl)c2cc(Cl)ccc2N1 (centres undefined),-1.48 (inactive)
3,"Cc1c(C(=O)c2cccc3ccccc23)c2cccc3c2n1[C@H](CN1CCOCC1)CO3 [WIN 55,212-2 mesylate]",-0.777 (inactive)
4,COc1[nH]c(=O)c(C(=O)[C@@H](C)C[C@H](C)[C@@H](Cl)CCl)c(O)c1OC [Atpenin A5],0.871 (inactive)
5,CO/C=C(/C(=O)OC)c1ccccc1Oc1cc(Oc2ccccc2C#N)ncn1 [Azoxystrobin],-2.13 (inactive)
6,CC(O)(CS(=O)(=O)c1ccc(F)cc1)C(=O)Nc1ccc(C#N)c(C(F)(F)F)c1 (centres undefined) [Bicalutamide],-0.611 (inactive)
7,CN1C[C@H](CNC(=O)OCc2ccccc2)C[C@@H]2c3cccc4c3c(cn4C)C[C@H]21 [Metergoline],0.284 (inactive)
8,COC(=O)Nc1nc2ccccc2[nH]1 [Carbendazim],-1.37 (inactive)
9,CC(NC(C)(C)C)C(=O)c1cccc(Cl)c1 (centres undefined) [Bupropion],-0.024 (inactive)
10,CCCCCCCCCCCCCCCCOC[C@@H](O)COP(=O)([O-])OCC[N+](C)(C)C,1.45 (inactive)
11,Cn1c(CCCC(=O)O)nc2cc(N(CCCl)CCCl)ccc21,-0.732 (inactive)
12,N#CC(C#N)=Cc1cc(O)c(O)c([N+](=O)[O-])c1 [Tyrphostin AG1288],0.0609 (inactive)
13,CCCC[C@H]1C(=O)O[C@H](C)[C@H](NC(=O)c2cccc(NC=O)c2OC)C(=O)O[C@@H](C)[C@@H]1OC(=O)CC(C)C [2-methoxyantimycin A3],0.515 (inactive)
14,CC1(C)[C@@H](O)C[C@H]2[C@](C)(O)[C@@H]3CC[C@@H]4[C@@H](O)[C@@]3(C[C@@H](O)[C@@]21O)C[C@@]4(C)O [Grayanotoxin III],0.292 (inactive)
15,O=P1(NCCCl)OCCCN1CCCl (centres undefined) [Ifosfamide],-1.16 (inactive)
16,O=C1C=CC(=O)c2c(O)cccc21 [Juglone],-0.877 (inactive)
17,CN(C)C(=O)Oc1cc(OC(=O)N(C)C)cc(C(O)CNC(C)(C)C)c1 (centres undefined) [Bambuterol hydrochloride],0.417 (inactive)
18,NCC(CC(=O)O)c1ccc(Cl)cc1 (centres undefined),-0.547 (inactive)
19,CCN(C(C)=O)c1cccc(-c2ccnc3c(C#N)cnn23)c1 [Zaleplon],-0.674 (inactive)
